Reference: PubChem BioAssay (NCI)
This is part of a sample that, as a whole, favours compounds with a hit. Of some 83,000 tested, about 20% had one in any assay.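 Note: values are percent growth. 100 is the growth of untreated cells, values between 100 and 0 indicate rising inhibition; between -100 and 0 indicates cell death.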 Calls of active or inactive are those of the source. The calls were made as follows: active = growth percent below 10; inactive = the rest.

What was measured:
Experiment in all cases: NCI-60 one-dose screen, 48 h (100 = growth as untreated, 0 = no growth, -100 = all killed)
Settings in all cases: 10 µM unless noted
SR leukemia = tested on: SR leukemia
RPMI-8226 leukemia = tested on: RPMI-8226 leukemia
OVCAR-5 ovarian = tested on: OVCAR-5 ovarian
SK-OV-3 ovarian = tested on: SK-OV-3 ovarian
IGROV1 ovarian = tested on: IGROV1 ovarian
OVCAR-3 ovarian = tested on: OVCAR-3 ovarian
HS 578T breast = tested on: HS 578T breast
NCI/ADR-RES ovarian = tested on: NCI/ADR-RES ovarian
OVCAR-4 ovarian = tested on: OVCAR-4 ovarian
OVCAR-8 ovarian = tested on: OVCAR-8 ovarian

Measured: growth

CCOC(=O)n1cc(-c2nonc2-c2cn(C)c3ncccc23)c2cc(F)ccc21
inactive: SR leukemia 84% | RPMI-8226 leukemia 58.3% | OVCAR-5 ovarian 87.7% | SK-OV-3 ovarian 85.8% | IGROV1 ovarian 56.3% | OVCAR-3 ovarian 77.6% | HS 578T breast 79.4% | NCI/ADR-RES ovarian 74%

COc1ccc(-n2nc(C)c3c(Nc4ccc(NC(=O)Nc5cccc(C(F)(F)F)c5)cc4)ncnc32)cc1
inactive: SR leukemia 21.2% | SK-OV-3 ovarian 16.9%
active: RPMI-8226 leukemia -10.9% | OVCAR-5 ovarian 2.66% | OVCAR-4 ovarian 7.24% | IGROV1 ovarian 7.48% | OVCAR-3 ovarian -31.6% | HS 578T breast -6.67% | NCI/ADR-RES ovarian 4.85%

Cc1nn(-c2ccc(F)cc2)c2ncnc(Oc3ccc(NC(=O)Nc4ccc(Cl)c(C(F)(F)F)c4)cc3)c12
inactive: SR leukemia 110% | RPMI-8226 leukemia 98.7% | OVCAR-5 ovarian 99.3% | OVCAR-4 ovarian 110% | SK-OV-3 ovarian 92.6% | IGROV1 ovarian 102% | OVCAR-3 ovarian 114% | HS 578T breast 91% | NCI/ADR-RES ovarian 98.5%

O=C1C=C(OCC=C(Cl)Cl)C(=O)c2ccccc21
inactive: SR leukemia 51.6% | RPMI-8226 leukemia 45.6% | OVCAR-5 ovarian 116% | OVCAR-4 ovarian 15.9% | SK-OV-3 ovarian 102% | IGROV1 ovarian 75.6% | OVCAR-3 ovarian 32.2% | HS 578T breast 55.5% | NCI/ADR-RES ovarian 33.8%

CCN1CCN(c2nc(NCCCNc3ccnc4cc(Cl)ccc34)c3ccccc3n2)CC1
inactive: OVCAR-8 ovarian 16.6% | SK-OV-3 ovarian 60% | IGROV1 ovarian 59.3% | OVCAR-3 ovarian 54% | HS 578T breast 78.8% | NCI/ADR-RES ovarian 92.6%
active: SR leukemia -33.3% | RPMI-8226 leukemia -10%

O=C(/C=C/C=C/c1ccc2c(c1)OCO2)N/N=C\c1ccc(O)cc1O
inactive: SR leukemia 21.3% | RPMI-8226 leukemia 47.7% | OVCAR-5 ovarian 42.5% | SK-OV-3 ovarian 27% | IGROV1 ovarian 28.9% | HS 578T breast 70.2%
active: OVCAR-4 ovarian 9.43% | OVCAR-3 ovarian 9.27% | NCI/ADR-RES ovarian 5.15%

CC[C@]1(O)C[C@@H]2CN(CCc3c([nH]c4ccccc34)[C@@](C(=O)OC)(c3cc4c(cc3OC)N(C)[C@H]3[C@@](O)(C(N)=O)[C@H](O)[C@]5(CC)[C@@H]6C[C@@H]6CN6CC[C@]43[C@@H]65)C2)C1
active: OVCAR-3 ovarian 6.81% | NCI/ADR-RES ovarian 9.52%
inactive: SR leukemia 12.1% | RPMI-8226 leukemia 13.8% | OVCAR-5 ovarian 52.2% | OVCAR-4 ovarian 52% | SK-OV-3 ovarian 14.8% | IGROV1 ovarian 36.5% | HS 578T breast 30.2%

COc1ccc(SC2c3ccc(C)cc3Oc3nc(N)c(C#N)c(N)c32)cc1 (stereo not given)
inactive: SK-OV-3 ovarian 44.9%
active: SR leukemia -28% | RPMI-8226 leukemia -34.2% | OVCAR-5 ovarian 5.64% | OVCAR-4 ovarian -93.5% | IGROV1 ovarian -82.8% | OVCAR-3 ovarian -93.7% | HS 578T breast 3.13% | NCI/ADR-RES ovarian 1.24%

N#Cc1nnn(-c2ccc(S(N)(=O)=O)cc2)c1NC(=O)CCl
inactive: SR leukemia 96.1% | RPMI-8226 leukemia 91.4% | OVCAR-5 ovarian 96.6% | SK-OV-3 ovarian 96.6% | IGROV1 ovarian 104% | OVCAR-3 ovarian 106% | NCI/ADR-RES ovarian 102%
active: HS 578T breast 0.129%

COc1cc2c(cc1O)CC[C@@H]1[C@@H]2CC[C@]2(C)[C@@H](OCCN(C)C)CC[C@@H]12
active: SR leukemia -11.6% | RPMI-8226 leukemia 5.96%
inactive: OVCAR-5 ovarian 78.8% | OVCAR-4 ovarian 47% | SK-OV-3 ovarian 63% | IGROV1 ovarian 73.4% | OVCAR-3 ovarian 12.5% | HS 578T breast 27% | NCI/ADR-RES ovarian 17.9%

C#CC(F)(F)[C@]1(O)CC[C@H]2[C@@H]3CCC4=CC(=O)CCC4=C3[C@@H](c3ccc(C4CC4)cc3)C[C@@]21C
inactive: OVCAR-8 ovarian 24.8% | OVCAR-4 ovarian 10.9% | HS 578T breast 33.4% | NCI/ADR-RES ovarian 11%
active: SR leukemia -38.7% | OVCAR-5 ovarian 9.97% | SK-OV-3 ovarian -79.4% | IGROV1 ovarian -48.5% | OVCAR-3 ovarian -73.4%

O=C1c2ccccc2C(=O)c2c(N=Nc3[nH]c(=S)[nH]c3O)cccc21
inactive: SR leukemia 24.5% | OVCAR-5 ovarian 49.8% | OVCAR-4 ovarian 58.9% | SK-OV-3 ovarian 30.6% | IGROV1 ovarian 27% | NCI/ADR-RES ovarian 50%
active: RPMI-8226 leukemia -2.62% | OVCAR-3 ovarian 1.75% | HS 578T breast 5.86%

CN1CCN(CCCOc2cccc3nc(Nc4ccc(Cl)c(F)c4)ccc23)CC1
inactive: RPMI-8226 leukemia 23.9% | OVCAR-5 ovarian 58.6% | OVCAR-4 ovarian 65.4% | SK-OV-3 ovarian 82.7% | IGROV1 ovarian 65.7% | OVCAR-3 ovarian 69.9% | HS 578T breast 52.7% | NCI/ADR-RES ovarian 49.7%
active: SR leukemia -16%

Cc1ccc2c(c1)C(=O)/C(=C/c1cccc(OCC(=O)c3ccc(Cl)cc3)c1)CS2
active: SR leukemia 9.06% | RPMI-8226 leukemia -27%
inactive: OVCAR-5 ovarian 105% | OVCAR-4 ovarian 104% | SK-OV-3 ovarian 115% | OVCAR-3 ovarian 98.1% | HS 578T breast 99.9% | NCI/ADR-RES ovarian 54.4%

NS(=O)(=O)c1ccc(CN=C2NC(=O)S/C2=C\c2ccc(Br)cc2)cc1
inactive: SR leukemia 119% | RPMI-8226 leukemia 99.8% | OVCAR-8 ovarian 106% | SK-OV-3 ovarian 94.3% | IGROV1 ovarian 96.9% | OVCAR-3 ovarian 106% | HS 578T breast 97.6% | NCI/ADR-RES ovarian 105%
